Assay outcomes (PubChem)
FH mod – Identification of activators of human fumarate hydratase by quantitative high-throughput screening; AID 1347055, 2019; FH coupled MDH/diaphorase resazurin fluorescence, 15 min; Potency, µM (doses to about 79.9 µM), without a hit: at the top dose activity change, negative = inhibition, most hits filed as inhibitors; actives 0.22% (n = 54,000); Fumarate hydratase, mitochondrial (Homo sapiens), P07954; also: potency is read from the fitted curve at half-maximal effect; % is scaled to controls: 0 for no effect and ±100 for the full control effect; the screen sought activators but most active calls are inhibition curves; nearly all actives have a fitted effect of over 45% in size
GALC G270D act – A Novel Cell-Based Assay to Identify Small Molecules for B -Galactocerebrosidase; 145M-Twi-hGALC-G270D cells (Twitcher mouse brain line with human GALC G270D), HMU-beta-Gal fluorescence, 48 h; actives 0.1% (n = 45,000); Potency, µM (highest dose often 57.5 µM), hits mostly activators; P54803; also: potency is read from the fitted curve at half-maximal effect; 0% is about no effect; nearly all actives have a fitted effect of over 65% in size
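Brain-derived Twitcher mouse 145M-Twi cells stably expressing human GALC-G270D or wild-type GALC, treated live, then residual GALC activity read by fluorescence of HMU-b-Gal substrate (0.1 mM final) in citrate-phosphate buffer pH 5.2 with sodium taurocholate. Signal increase indicates enhancement.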
NTMT1 inhibitor – Primary qHTS for Inhibitors of N-terminal methyltransferase 1 (NTMT1): MTaseGlo Assay. NTMT1 MTase-Glo SAH luminescence, purified enzyme. Potency, µM (highest dose often 114 µM), for the others: at the highest dose activity change, negative = inhibition, most hits filed as inhibitors. AID 1645870, 2021. actives 2.5% (n = 59,000). N-terminal Xaa-Pro-Lys N-methyltransferase 1 (Homo sapiens), Q9BV86;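 also: potency is read from the fitted curve at half-maximal effect; plate controls were DMSO vehicle for no effect and no enzyme for full effect; nearly all actives have a fitted effect of over 65% in size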
Target sequence (Q9BV86 whole entry, looked up): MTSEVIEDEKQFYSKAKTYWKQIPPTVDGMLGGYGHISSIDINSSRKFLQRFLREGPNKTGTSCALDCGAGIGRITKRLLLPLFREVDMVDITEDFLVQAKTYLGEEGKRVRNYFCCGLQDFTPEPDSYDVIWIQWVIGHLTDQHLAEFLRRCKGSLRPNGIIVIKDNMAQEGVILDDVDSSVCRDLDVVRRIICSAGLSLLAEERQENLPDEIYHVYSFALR
Sfp PPTase inh – qHTS Assay for Inhibitos of Bacillus subtilis Sfp phosphopantetheinyl transferase (PPTase): Chemistry Optimization Followup; shares compounds with NTMT1 inhibitor; purified Sfp PPTase enzyme activity, qHTS; Potency, µM (titrated, usually from 114 µM), inactives show at the highest dose activity change, negative = inhibition, hits mostly inhibitors; actives 78% (n = 230)
HM489 growth – qHTS for Inhibitos of Bacillus subtilis Sfp phosphopantetheinyl transferase (PPTase): Chemistry Optimization Followup in B. Subtilis HM489; shares compounds with NTMT1 inhibitor; B. subtilis HM489 (acpS-) growth, BacTiter-Glo, 5 h; Potency, µM (top dose mostly 114 µM), for inactives: at the highest dose activity change, negative = inhibition, most hits filed as inhibitors; actives 50% (n = 220)
Sfp PPTase gel – Gel-Based Assay for Inhibitos of Bacillus subtilis Sfp phosphopantetheinyl transferase (PPTase): Chemistry Optimization Followup; purified Sfp PPTase, gel-based product detection; actives 54% (n = 220); Potency, µM (highest dose often 250 µM), without a hit: top-dose activity change, negative = inhibition, hits mostly inhibitors; shares compounds with NTMT1 inhibitor
Sfp SAR2 – qHTS Assay for Inhibitors of Bacillus subtilis Sfp phosphopantetheinyl transferase (PPTase): SAR Round 2; shares compounds with NTMT1 inhibitor; purified Sfp enzyme, PPTase activity, qHTS; Potency, µM (series often up to 57.1 µM), without a hit: at the highest dose activity change, negative = inhibition, actives largely listed as inhibitors; actives 87% (n = 230)
USP2 K63 confirm – Confirmation Assay for Inhibitors of Ubiquitin-specific Protease USP2a Using CHOP2 as the Reporter: K633 | shares compounds with NTMT1 inhibitor | USP2 cleavage of DiUb K63-3IQF, fluorescence kinetic | Potency, µM (series often up to 57.5 µM), without a hit: at the highest dose activity change, negative = inhibition, hits mostly inhibitors | actives 80% (n = 30) | AID 652172, 2013
Casp6 inh – qHTS for Inhibitors of Ubiquitin-specific Protease USP2a Using CHOP2 as the Reporter: Caspase 6 Assay; shares compounds with NTMT1 inhibitor; Caspase 6 enzyme, Caspase-Glo 6 luminescence; activity change, negative = inhibition, % at 46.1 µM; 30 tested, under 10 active; AID 652277, 2013
Target sequence (P55212 whole entry, looked up): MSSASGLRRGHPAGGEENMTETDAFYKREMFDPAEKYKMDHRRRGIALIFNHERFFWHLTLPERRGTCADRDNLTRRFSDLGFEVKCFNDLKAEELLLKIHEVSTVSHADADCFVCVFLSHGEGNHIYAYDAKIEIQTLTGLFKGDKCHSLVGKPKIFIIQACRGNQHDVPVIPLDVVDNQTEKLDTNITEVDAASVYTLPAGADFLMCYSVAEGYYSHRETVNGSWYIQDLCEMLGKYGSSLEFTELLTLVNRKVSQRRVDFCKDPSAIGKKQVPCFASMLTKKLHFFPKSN
HSD17B4 counter – Extended Characterization of HPGD Inhibitors: Counterscreen Against HSD17b4; shares compounds with NTMT1 inhibitor; purified HSD17B4, estradiol/NAD+, NADH fluorescence; Potency, µM (doses to about 57.1 µM), without a hit: at the top dose activity change, negative = inhibition, hits mostly inhibitors; actives 10% (n = 230); AID 743187, 2013
ALDH1A1 inh – Extended Characterization of HPGD Inhibitors: Counterscreen Against ALDH1A1. AID 743195, 2013. shares compounds with NTMT1 inhibitor. recombinant ALDH1A1, NADH fluorescence, propionaldehyde/NAD+. Potency, µM (top dose mostly 57.1 µM), for the others: top-dose activity change, negative = inhibition, actives largely listed as inhibitors. actives 93% (n = 230)
NNMT inh – Counterscreen qHTS for Inhibitors of N-terminal methyltransferase 1 (NTMT1): NNMT MTaseGlo assay | NNMT MTase-Glo luminescence, SAH detection | shares compounds with NTMT1 inhibitor | actives 10% (n = 120) | Potency, µM (series often up to 57.1 µM), without a hit: at the top dose activity, negative = inhibition, actives largely listed as inhibitors
Starred values were filed as active, the others as inactive; i = inactive; u = inconclusive; x = no result given; ! = not confirmed by another sample; [ ] = remark or other dose. Only a selection was taken, and hits are over-represented in it overall. Calls follow the shape of the dose curve; as a rule, active = well fitted curve in the direction sought with a large enough effect; inconclusive = small, poorly fitted or top-dose-only effect, or another doubt; inactive = no such curve, though single readings can be large; an effect the other way counts as inactive or inconclusive.

SMILES	FH mod	GALC G270D act	NTMT1 inhibitor	others
COc1cc(N2CCN(C)CC2)ccc1Nc1ncc2c(n1)N(C)c1ccccc1C(=O)N2C	x	x	-23%
Cc1cc(F)ccc1S(=O)(=O)Nc1cnccc1C(=O)Nc1nc(-c2ccccc2)cs1	x	x	18%	USP2 K63 confirm=1.9µM*;Casp6 inh=3
Cc1ccc(S(=O)(=O)n2cc(C(=O)Nc3ccc(-c4ccccc4)cc3)c3ccccc32)cc1	x	x	-2%
COc1cccc(NC(=S)N2CCN(c3cccc(C(F)(F)F)c3)CC2)n1	x	x	x	Sfp PPTase inh=13µM*;HM489 growth=42µM*;Sfp PPTase gel=20µM*;Sfp SAR2=11µM*;HSD17B4 counter=19µM*;ALDH1A1 inh=15µM*
O=C(Nc1cccnc1)c1cccs1	x	x	-6%
Cc1ccc(NC(=O)c2sc3ccccc3c2Cl)cc1	10%	i	6%
CC(=O)c1ccc(N2CCN(c3ccc(NC(=O)c4ccc(F)cc4)cc3C(=O)O)CC2)cc1	3%	i	u
Cc1cc(C)nc(NC(=S)N2CCN(c3cncs3)CC2)c1	x	x	u	Sfp PPTase inh=7.4µM*;HM489 growth=25%;Sfp PPTase gel=16µM*;Sfp SAR2=4.6µM*;HSD17B4 counter=-18%;ALDH1A1 inh=24µM*
Cc1cc(-c2ccccc2)nc2c(C(=O)Nc3ccc4c(c3)CCC4)cnn12	x	x	5%
CC12CCC3C1C(c1c(cc(O)c(C(=O)c4ccccc4)c1O)O2)C3(C)C (stereo unspecified)	-24%[53.3 µM]	x	u
CCOC(=O)C1CCN(c2cc3c(cc2NC(=O)c2ccccc2Cl)n(C)c(=O)n3C)CC1	u	i	-17%
O=C(Nc1ccc(S(=O)(=O)Nc2nccs2)cc1)c1ccc2ccccc2c1	x	x	u	USP2 K63 confirm=3.9µM*;Casp6 inh=-26
Cc1ccc(S(=O)(=O)Nc2cc(C(F)(F)F)ccc2C(=O)Nc2nc(-c3ccccc3)cs2)cc1	x	x	u	USP2 K63 confirm=1.7µM*;Casp6 inh=-15
Cc1ccc(-n2c(C)cc(-c3nnc4n3CCCCC4)c2C)cc1	x	x	3%	HSD17B4 counter=7%;ALDH1A1 inh=u
Cc1ccc(OCC(=O)Nc2nnc(SCc3cc(=O)n4cccc(C)c4n3)s2)cc1	-9%	i	u
CN(C)c1ccc(Nc2nc(N)n(C(=O)c3c(F)cccc3F)n2)cc1	-25%[53.3 µM]	x	u	NNMT inh=-13%
CCc1ccc(NC(=O)c2ccc(Cn3nc(N4CCN(c5ccccc5)CC4)ccc3=O)o2)cc1	-21%	i	u
Cc1cc(C)nc(NC(=S)N2CCN(c3cnc4nccn4c3)CC2)c1	x	x	u	Sfp PPTase inh=19µM*;HM489 growth=u;Sfp PPTase gel=-54%;Sfp SAR2=18µM*;HSD17B4 counter=u;ALDH1A1 inh=-154%
Cc1cc(C)nc(NC(=S)N2CCN(c3cc(C(F)(F)F)cc(C(F)(F)F)c3)CC2)c1	x	x	x	Sfp PPTase inh=3.3µM*;HM489 growth=17%;Sfp PPTase gel=u;Sfp SAR2=0.51µM*;HSD17B4 counter=-2%;ALDH1A1 inh=22µM*
C=C1C2CCC3CC2(CC(O)C2(O)C1CC(OC1OC(CO)C(O)C(O)C1O)C2(C)C)CC3(C)O (stereo unspecified)	-1%[53.3 µM]	x	-2%[29.8 µM]
CC[N+]1(C/C2=C/CCCCCC2)CCC(NC(=O)C2c3cc(Cl)ccc3Oc3ccc(Cl)cc32)CC1 (stereo unspecified)	2%	x	u	NNMT inh=u
O=C(O)c1ccc(O)c2ncc(N3CCCCC3CCc3ccccn3)cc12 (stereo unspecified)	x	x	15%
C/C=C/c1ccc2oc(-c3ccc(O)c(OC)c3)c(C)c2c1	u	x	4%[57.5 µM]	NNMT inh=-9%
Cc1ccc(S(=O)(=O)Nc2ccc(OC(F)(F)F)cc2C(=O)Nc2nc(-c3ccccc3)cs2)cc1	x	x	-3%
Cc1cc(C)nc(NC(=S)N2CCN(c3ccccn3)CC2)c1	x	x	u	Sfp PPTase inh=3.7µM*!;HM489 growth=u;Sfp PPTase gel=32µM*!;Sfp SAR2=16µM*;HSD17B4 counter=-21%;ALDH1A1 inh=27µM*
